Measurements: PubChem BioAssay

Assay: calcein-AM signal in unstimulated myeloma cells – cell-based, calcein-AM fluorescence, 48 h, PK04 Diversity Set, profiling panel (AID 1166);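 also: cells grown under basal conditions without added stimulus; test concentration not given here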
Conditions: RPMI8226 myeloma viability, higher = more signal

In order of rising z-score:
1. COc1ccc([Si](C)(C)[C@H]2[C@H](CC(=O)N3Cc4ccccc4C[C@H]3CO)O[C@@]3(C(=O)N(c4ccccc4)c4ccccc43)[C@@H]2C)cc1  -4.49
2. COc1ccc([Si](C)(C)[C@H]2[C@H](CC(=O)N3Cc4ccccc4C[C@H]3CO)O[C@@]3(C(=O)N(C)c4c(Br)cc(C)cc43)[C@@H]2C)cc1  -4.36
3. COc1ccc(C(=O)Nc2ccc(CN3C(=O)[C@@]4(O[C@@H](CCn5cc(CCO)nn5)[C@H]([Si](C)(C)c5ccc(OC)cc5)[C@H]4C)c4ccccc43)cc2)cc1  -4.27
4. COc1ccc([Si](C)(C)[C@@H]2[C@@H](CC(=O)N3CCC[C@H]3CO)O[C@]3(C(=O)N(Cc4cccc(N5CCCCC5=O)c4)c4ccccc43)[C@H]2C)cc1  -4.25
5. COc1ccc([Si](C)(C)[C@@H]2[C@@H](CC(=O)N(CCO)Cc3ccccc3)O[C@]3(C(=O)N(Cc4ccc(I)cc4)c4ccccc43)[C@H]2C)cc1  -4.17
6. O=C1C=C(c2ccccc2)C(=O)C2=C1CC([C@H]1Oc3ccccc3S(=O)(=O)N3CCC[C@@H]13)=CC2  -3.99
7. C=C(CCCC)C(=O)CC[C@@H](OC(=O)c1ccccc1-c1ccccc1C(=O)O)c1ccccc1OCCO  -3.95
8. C=CC[C@@]12N=C(c3ccc(OCCCO)cc3)O[C@@H]1c1ccccc1N(CCC)C2=O  -3.66
9. C#CCN1[C@@H](Cc2ccccc2)C(=O)O[C@H](Cc2ccccc2)[C@@H]1/C=C/C1CC1  -2.16
10. C=C(CCCC)/C(=C/C[C@H](OC(=O)c1ccncc1)c1ccccc1OCCO)c1cc(C(=O)OC)ccc1OC  -1.82
11. C=C(CCCC)/C(=C/C[C@H](OC(C)=O)c1cccc(OCCO)c1)c1cnc2ccccc2c1  -1.26
12. O=C1N(Cc2ccccc2)c2ccccc2C[C@@]12COC(c1ccc(OCCCO)cc1)=N2  -1.19
13. C=C(COC)/C(=C/C[C@@H](OC(C)=O)c1ccccc1OCCO)c1cnc2ccccc2c1  -1.14
14. C=CCOC(=O)[C@@H]1[C@H]2C(=O)O[C@H](c3ccccc3)[C@H](c3ccccc3)N2[C@H](c2ccc(OCCOC(=O)[C@H]3C[C@H]4C(=O)N[C@@H](CCCCN(C)C)C(=O)N4[C@H]3c3ccc(O)cc3)cc2)[C@@]12C(=O)Nc1ccc(I)cc12  -1.11
15. COC(=O)[C@@]1(Cc2ccccc2)[C@H]2c3cc(C(=O)N4CCCC4)n(Cc4ccc(OC)c(OC)c4)c3C[C@H]2CN1C(=O)c1ccccc1  -1.05
16. C=CCOC(=O)[C@@H]1[C@H]2C(=O)O[C@H](c3ccccc3)[C@H](c3ccccc3)N2[C@H](c2ccc(OCCOC(=O)[C@H]3C[C@H]4C(=O)NCC(=O)N4[C@H]3c3cccc(OCCO)c3)cc2)[C@@]12C(=O)Nc1ccc(I)cc12  -0.785
17. CC=CC(O)C1C=CC2C(=O)NC(=O)C2N1Nc1ccc(Cl)cc1Cl (stereo not drawn)  -0.624
18. CCOC(=O)C[C@H]1[C@H](OC(=O)Cc2ccc3c(c2)OCO3)[C@@H](NC(=O)c2ccc3ccccc3n2)c2cc(OCCCO)ccc2N1C(=O)Cc1ccc(OC)cc1  -0.603
19. O=C(NCc1ccccc1)[C@@H]1c2ccccc2C(=O)N(Cc2cc(C(F)(F)F)cc(C(F)(F)F)c2)[C@H]1c1ccc(CO)cc1  -0.487
20. O=C1[C@H]2C=C(I)[C@H](C[C@@H]2OCCCCCCO)[C@@]12CO2  -0.273
21. CC[C@@H]1C=C(C(=O)O)[C@H](c2ccc(OC)cc2)N1S(=O)(=O)c1ccc(C)cc1  -0.23
22. O=C1c2ccccc2[C@@]2(Cc3ccccc3N(Cc3ccccc3)C2=O)[C@H](c2ccc(CO)cc2)N1Cc1ccccc1Cl  0.139
23. O=C(NC1CC1)[C@@H]1c2ccccc2C(=O)N(CC23CC4CC(CC(C4)C2)C3)[C@H]1c1ccc(CO)cc1  0.202
24. COC(=O)C1(Cc2ccccc2)C=C2C(=C(C)C(=O)C2C)CN1 (stereo not drawn)  0.213
25. CC(C)(C)N1CC=CC23O[C@@H]4/C=C\CCCOC(=O)C4[C@H]2C(=O)N(CCCCCO)[C@@H]3C1=O (stereo partly drawn)  0.382
26. COCCOC(=O)N1C(=O)[C@@]2(c3cc(C#CCNC(N)=O)ccc31)[C@H](C(=O)Nc1nc3ccccc3s1)[C@H]1C(=O)O[C@H](c3ccccc3)[C@H](c3ccccc3)N1[C@@H]2c1ccccc1OCCO  0.405
27. CCCCN1CC=CC23O[C@@H]4/C=C\CCCOC(=O)C4[C@H]2C(=O)N(C(CO)C(C)C)[C@@H]3C1=O (stereo partly drawn)  0.463
28. COC(=O)C(CC#Cc1ccc2c(c1)[C@]1(C(=O)N2)[C@H](C(=O)N2CCc3cc(OC)c(OC)cc3C2)[C@H]2C(=O)O[C@H](c3ccccc3)[C@H](c3ccccc3)N2[C@@H]1c1ccccc1OCCO)C(=O)OC  0.546
